Screens: PubChem BioAssay, National Center for Advancing Translational Sciences (NCATS)
FBPA coupling cs = qHTS Assay for Inhibitors of Fructose-1,6-bisphosphate Aldolase from Giardia Lamblia: Coupling assay counterscreen; coupling enzyme system counterscreen, AmpLite Red fluorescence; activity change, negative = inhibition, % at 58.2 µM, hits read low; 290,000 compounds, 0.67% hits; in the data active means activity change below about -30%
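Coupling enzymes only (glyceraldehyde-3-phosphate) + compound, at 57.5 uM final, 10 min RT; add substrate/coupling/AmpLite Red mix, 20 min RT; fluorescence ex 525/em 598 nm. Actives flag coupling-system interference.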
Sfp inh = qHTS Assay for Inhibitors of Bacillus subtilis Sfp phosphopantetheinyl transferase (PPTase). 310,000 compounds, 3.5% hits. AID 1490, 2009. Biochemical Sfp PPTase activity, qHTS. Potency, µM, without a hit: largest response in the series, negative = inhibition, hits mostly inhibitors. 4'-phosphopantetheinyl transferase ffp (Bacillus subtilis), Q9F4F7;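 further: the enzyme is Sfp with the accession as filed and its product quenches rhodamine fluorescence; potency means the concentration at half of the fitted maximal effect; 0% = enzyme reaction without inhibitor and -100% = no enzyme wells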
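With Hepes-Na pH 7.6 buffer containing 10 mM MgCl2, Sfp (15 nM) modified BHQ-2-YbbR (12.5 uM) using rhodamine-CoA (5 uM). Two reads 30 minutes apart at 525/598 nm yielded each well's rate.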
ELG1 DNA repair = qHTS screen for small molecules that inhibit ELG1-dependent DNA repair in human embryonic kidney (HEK293T) cells expressing luciferase-tagged ELG1 | 330,000 compounds, 2.3% hits | Potency, µM (highest dose often 46.1 µM), for the others: at the highest dose activity change, negative = inhibition, actives largely listed as inhibitors | HEK293T ELG1-luciferase reporter, luminescence, 16 h; DNA damage induced by 5-fluorouridine; further: potency means the concentration at half of the fitted maximal effect; nearly all actives have a fitted effect of over 55% in size
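In this reporter screen, reduction of luminescence relative to DMSO vehicle indicated activity. Compounds and 5-fluorouridine were added together to 2,000 cells per well, incubated for 16 hr at 37 °C, then developed with ONE-Glo.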
Giardia kill = Small Molecules that selectively kill Giardia lamblia: qHTS | Giardia lamblia trophozoite viability | activity change, % at 7.66 µM, hits read low | 340,000 compounds, 0.15% hits; in the data active means activity change below about -80%; inconclusive means between about -30% and that limit;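 further: parasites exposed to compound for two days anaerobically before the ATP read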
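Giardia trophozoites, 100 cells per well, were exposed to compounds for 48 hrs at 37 deg C under anaerobic conditions; viability was then read as ATP content by bioluminescence after 15-30 min at room temperature.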
An asterisk follows results filed as active; ? = inconclusive; · = no result given. In the library only some 5.5% were active in any assay of this set; here they are far more common. Unless noted, the call rests on the fitted dose curve; in most records, active means well fitted curve in the direction sought with a large enough effect; inconclusive means small, poorly fitted or top-dose-only effect, or another doubt; inactive means no such curve, though single readings can be large; an effect the other way counts as inactive or inconclusive. Unless noted, on the % scale 0 is the no-effect control and ±100 the full control effect.

SMILES | FBPA coupling cs | Sfp inh | ELG1 DNA repair | Giardia kill
CCOc1ccc(S(=O)(=O)N2CCN=C2c2ccccc2)cc1 | · | 13% | -9% | -6
CC(C)CCNC(=O)c1cnn2c(C(F)(F)F)cc(-c3ccco3)nc12 | -12 | 50µM* | ? | 0
CCCCNC(=O)c1sc2ncnc(N3CCc4ccccc4C3)c2c1C | -2 | 4% | ? | 4
Cc1cccc(NC(=O)CSc2nnc(CNC(=O)c3ccco3)n2C)c1 | 0 | 17% | 0% | 5
O=C(Nc1ccccc1C(=O)N/N=C/c1ccco1)c1ccccc1Cl | -27 | 19% | 3% | 3
O=C(CN1CCN(S(=O)(=O)c2ccccc2F)CC1)Nc1ccccc1C(=O)c1ccccc1 | -7 | 6% | 12µM* | -1
COCCCn1[nH]c2c3c(ccc2c1=O)C(=O)c1ccccc1C3=O | -49* | -18% | 26µM* | -93*
O=C(Nc1ccc([N+](=O)[O-])cn1)c1cc(-c2cccc(Cl)c2)nc2ccccc12 | -2 | 12% | -19% | -28
O=C(COC(=O)/C=C/c1ccco1)Nc1ncc(C(F)(F)F)cc1Cl | 0 | 40µM* | 0% | 10
Cc1[nH]c2ccccc2c1/C=N/Nc1ccccn1 | -3 | ? | 2% | ·
N#C/C(=C/c1ccc(Br)o1)C(N)=S | 0 | 35µM* | 0% | ·
CC(=O)Nc1ccc(NS(=O)(=O)c2ccc(C)cc2)cc1[N+](=O)[O-] | 2 | 7% | -1% | 14
Cc1ccc(NC(=S)N/N=C2\CC3CC=CC23)c(C)c1 (stereo not given) | 1 | 32µM* | 13% | -4
c1ccc(-c2cc(N3CCOCC3)nc3ccccc23)cc1 | 2 | 56µM* | · | -1
CN(C)S(=O)(=O)c1cccc(NC(=S)Nc2cccc3cnccc23)c1 | -53* | 2.5µM* | 21µM* | 6
Cc1ccc(S(=O)(=O)N(C)CC(=O)N2CC(C)OC(C)C2)cc1 (stereo not given) | · | 20% | -1% | 17
O=C(NC(=S)N1CCN(Cc2ccccc2)CC1)c1ccco1 | -4 | -7% | 12% | 11
COc1ccccc1COC(=O)c1ccc(S(=O)(=O)N2CCOCC2)cc1 | · | · | -13% | -8
Cc1ccc(-c2nnc3ccc(SCC(=O)N4CCCc5ccccc54)nn23)cc1 | 7 | -11% | 18µM* | -3
CCN1CCN(c2ccc(S(=O)(=O)N3CCCCC3)cc2NC(=O)COc2ccc(Cl)c(C)c2)CC1 | · | ? | 23µM* | 14
Clc1ccc(Cn2c(/C=C/c3ccco3)nc3ccccc32)cc1 | 0 | 40µM* | ? | -4
COc1ccc(CCNC(=O)CN(Cc2ccc(Cl)cc2)S(C)(=O)=O)cc1 | 0 | 6% | ? | 0
Cc1ccc(C(C)C)c(OCC(=O)N/N=C/c2cccn2C)c1 | 0 | 0% | 18µM* | 21
COc1ccccc1CN1CC[C@@]2(CCCN(C(=O)c3c(C)noc3C)C2)C1 | 1 | -1% | · | ·
Cc1ccc(C(=O)Nc2nc3ccccc3c(=O)s2)cc1 | 2 | 56µM* | ? | 19
SMILES | FBPA coupling cs | Sfp inh | ELG1 DNA repair | Giardia kill
O[C@@H]1CO[C@H]2[C@@H]1OC[C@@H]2O | · | 21% | · | ·
O=C(/C=C/c1cccc2ccccc12)c1ccncc1 | -2 | 25µM* | 26% | ?
CCOC(=O)c1cc(CC)sc1NC(=O)c1cccc(N2C(=O)CCC2=O)c1 | 1 | -16% | 18µM* | -10
O=C(Oc1cccc2cccnc12)c1ccc(N2C(=O)C3C4CCC(C4)C3C2=O)cc1 (stereo not given) | -3 | ? | -7% | -1
CCCN1C(=O)/C(=C\C=C2/C=CN(CC)c3ccccc32)SC1=S | -4 | 7.1µM* | -2% | -3
CCCCN(CCCC)C(=O)CSc1nnc(-c2cc(OC)c(OC)c(OC)c2)o1 | 2 | 12% | 10µM* | 29
N[C@@H](CCCCNC(=O)CCCC[C@@H]1SC[C@H]2NC(=O)N[C@H]12)C(=O)O | -1 | -17% | · | ·
O=C(CCN1CCOCC1)c1ccccc1 | 4 | 12% | -10% | 6
c1ccc(-c2c(-c3ccccc3)n(Cc3ccco3)c3ncnc(NCCCn4ccnc4)c23)cc1 | 10 | 63µM* | ? | 9
COc1ccc(CCNC(=O)c2c[nH]c3ccc(F)cc3c2=O)cc1OC | 0 | 4% | ? | -5
C/C(=C\C(=O)OCCCCCCCCC(=O)O)C[C@@H]1OC[C@H](C[C@@H]2O[C@H]2[C@@H](C)[C@H](C)O)[C@@H](O)[C@H]1O | · | 25% | · | 4
CCCCNC(=O)C(C#N)c1nc2ccccc2nc1N1CCN(Cc2ccc3c(c2)OCO3)CC1 (stereo not given) | · | · | · | 9
Cc1cccc(CS(=O)(=O)c2cn(CC(=O)N3CCOCC3)c3ccccc23)c1 | · | 50µM* | 11% | 10
Cc1csc(N2CCN(c3cc4c(cc3Cl)nc(-c3ccncc3)n4CCCN3CCCC3)CC2)n1 | 1 | ? | ? | 10
COc1cccc(CN(C)C(=O)c2ccc(NS(=O)(=O)c3ccc4[nH]c(=O)[nH]c4c3)cc2)c1OC | -3 | 6% | -4% | 9
C[C@]1(C(=O)NCC2CC2)C=C[C@@H](Cc2ccccc2)N1C(=O)c1ccccc1 | 2 | -3% | · | ·
Cc1ccccc1NC(=O)C1c2cccc[n+]2CC(=O)N1c1c(C)cccc1C (stereo not given) | -14 | 50µM* | 2% | 13
CCc1ccc2nc(N(CCCN(C)C)C(=O)c3ccc(C(=O)c4ccccc4)cc3)sc2c1 | · | 56µM* | 13% | -14
O=C1C2=CC[C@H]3C(=O)N(C4CCCCC4)C(=O)[C@@H]3[C@@H]2[C@H](O)[C@@H]2O[C@H]12 | -2 | ? | · | ·
O=C(Oc1ccc(C(=S)N2CCOCC2)cc1)c1ccccc1F | 9 | 25µM* | 16% | 2
CC(=O)Nc1sc(N/N=C\c2ccco2)nc1-c1cccs1 | 2 | 18µM* | -2% | -5
O=C(Oc1ccc(C(=S)N2CCOCC2)cc1Cl)c1ccccc1F | 2 | 56µM* | ? | 4
CCc1ccc2nc(N(CCCN(C)C)C(=O)c3ccc(S(=O)(=O)N4CCCc5ccccc54)cc3)sc2c1 | -1 | 35µM* | -13% | -15
CC(C)C[C@@H](CC(=O)N[C@@H](CCC(=O)O)CC(=O)O)NC(=O)[C@@H]1CCCC[C@H]1NC(=O)C[C@H](CCCN)NC(=O)C[C@H](Cc1c[nH]c2ccccc12)NC(=O)[C@@H]1CNCC[C@H]1N | 0 | -12% | · | ·
COc1cc(/C=N/Nc2nc(-c3ccc(S(=O)(=O)N(C)C)cc3)cs2)ccc1O | 0 | 79µM* | 12µM* | -21
CCOc1ccccc1NC(=S)NC1CCCCC1 | 2 | -6% | -8% | -12
CC(C)=CCC/C(C)=C/CO/N=C1/[C@H]2O[C@@H]2[C@@H](O)[C@H]2[C@H]1CCn1c(=O)n(C)c(=O)n12 | 1 | -12% | · | ·
NS(=O)(=O)c1ccc(NC(=S)NC(=O)C2CCCCC2)cc1 | 0 | 19% | -9% | 9
CC(=O)Oc1cccc(N2C(=O)C3C4C=CC(C4=C(C)C)C3C2=O)c1 (stereo not given) | 1 | 56µM* | -2% | -11
